High-throughput results: PubChem BioAssay, Paczesny and Yang Labs, IUPUI and University of Michigan
This excerpt belongs to a sample that is enriched for hits.
ST2 IL33 inh – inhibitors of human ST2 (IL1RL1) binding to IL-33 | inhibition, % for hits at 17 µM | AID 1259354 | Q01638 | AlphaLISA ST2-Fc/biotin-IL-33 interaction, 1 h | 2.3% of 78,000 active; in the data active means inhibition above about 30%
Target sequence (Q01638 whole entry, looked up): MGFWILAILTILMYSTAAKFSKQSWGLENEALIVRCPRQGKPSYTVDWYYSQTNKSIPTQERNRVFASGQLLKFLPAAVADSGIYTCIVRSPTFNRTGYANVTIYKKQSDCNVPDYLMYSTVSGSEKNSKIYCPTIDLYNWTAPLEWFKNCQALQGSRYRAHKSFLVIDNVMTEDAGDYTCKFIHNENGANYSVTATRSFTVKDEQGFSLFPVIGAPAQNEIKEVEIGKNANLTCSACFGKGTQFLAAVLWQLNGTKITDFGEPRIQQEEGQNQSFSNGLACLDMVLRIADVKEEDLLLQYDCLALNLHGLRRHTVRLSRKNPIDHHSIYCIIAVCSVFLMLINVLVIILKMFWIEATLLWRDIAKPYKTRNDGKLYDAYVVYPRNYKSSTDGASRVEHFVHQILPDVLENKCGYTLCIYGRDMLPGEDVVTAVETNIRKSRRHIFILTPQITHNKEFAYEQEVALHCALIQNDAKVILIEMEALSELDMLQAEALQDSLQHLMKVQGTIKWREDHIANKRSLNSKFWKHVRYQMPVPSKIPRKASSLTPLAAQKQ
* marks the source's active call; other numbers are inactive results; i = inactive; ! = a repeat was not active.

SMILES	ST2 IL33 inh
CS(=O)(=O)c1ccc(-c2nccn2CCCc2ccccc2)cc1	i
O=C(O)CCCCCNC(=O)/C(=C/c1ccc2c(c1)OCO2)NC(=O)c1ccccc1Cl	i
CCOc1ccnc(NCCN2CCCOC2=O)n1	i
O=C(CCCCCN1C(=O)c2ccccc2C1=O)Nc1ccc(Cl)cc1	i
Cn1c(=O)cc(SCC(=O)NC2CCCCC2)c2ccc(Cl)cc21	i
O=C(O)CCC(=O)Nc1ccc(C(=O)O)cc1	i
O=C(c1nn2cc(Br)cnc2c1Br)N1CCOCC1	i
COc1ccc(-c2noc([C@@H]3C[C@@H](O)CN3Cc3cccc(C#N)c3)n2)cc1	58.0%*
O=C(Nc1ccc(F)cc1)Nc1cccc(Cl)c1	i
COc1ccc(/C=C2/C(=O)N(c3ccc(Cl)c(Cl)c3)N=C2C)cc1Br	i
CCn1cc(Cn2ccnc2-c2ccc(S(=O)(=O)NC)cc2)cn1	i
C[C@@H]1CC[C@@]2(C)C(CO)=CCC[C@@H]2[C@@]1(C)CC/C(=C/C(=O)O)CO	36.0%*
CC(C)c1ccc(N(C(=O)Cc2ccccc2)C2C=CS(=O)(=O)C2)cc1 (configuration not stated)	i
CCN(CC)c1ccc(C2C(C#N)=C(N)Oc3n[nH]c(C)c32)cc1 (configuration not stated)	i
COc1ccc(S(=O)(=O)Nc2ccc(S(=O)(=O)Nc3cc(OC)ccc3OC)cc2)cc1	49.0%*
COc1cccc(N2CCN(C(=O)c3cccn4c(=O)c5c6c(sc5nc34)CCCC6)CC2)c1	i
Nc1ncnc(Sc2nc3ccccc3[nH]2)c1[N+](=O)[O-]	i
CCN1CCCC1CNC(=O)C1(O)c2ccccc2NC(=O)N1c1ccc(Cl)cc1 (configuration not stated)	i
O=C(Nc1nnc(N=Cc2ccc(F)cc2)s1)c1ccc(S(=O)(=O)N2CCOCC2)cc1	i
O[C@@H]1C[C@@H](c2nc(-c3ccc4c(c3)OCO4)no2)N(C2CCOCC2)C1	33.0%*
CCCOc1ccc(-c2nc3s/c(=C\c4ccco4)c(=O)n3n2)cc1	i
CCN(CC)c1ccc(N=Cc2cccc(OC)c2O)cc1	94.0%*
COC(=O)C1=C(NC(=O)c2ccc(Cc3ccccc3)cc2)CCS1	31.0%*
COc1ccccc1NCc1cccs1	32.0%*
CN(C)c1ccc(/C=C/c2nc(=O)c3ccccc3o2)cc1	55.0%*
SMILES	ST2 IL33 inh
CCN(CC)CN1C(=O)C(=Nc2cccc(C(F)(F)F)c2)c2ccccc21	32.0%*
Cn1c(=NC(=O)c2ccc(S(=O)(=O)N3CCCC3)cc2)sc2cc(Cl)ccc21	i
N#Cc1ccc(Oc2ccc(C(=O)O)cc2)cc1C#N	i
COc1cc(C(=O)N2CCCN(c3ccncc3C)CC2)nc(OC)n1	i
COc1ccc(NC(=O)Cc2ccc(Br)cc2)cc1	i
O=C(Nc1c(C(=O)Nc2ccc(F)cc2)oc2ccccc12)c1cccc(F)c1	i
O=C(NCCSc1c[nH]c2ccccc12)c1cc(Cl)ccc1Cl	i
C(=C\c1nnc(-c2ccccc2)o1)/c1ccccc1	34.0%*
Cc1[nH]nc2c1C(c1cc(Br)cs1)C(C#N)=C(N)O2 (configuration not stated)	33.0%*
Cc1ccc(C)c(C2=C/C(=C3/c4ccccc4-c4ncccc43)C(=O)O2)c1	43.0%*
COc1ccccc1CNc1ncnc2sc3c(c12)CCCC3	i
Cc1cccc(NC(=O)CNC(=O)Cn2c(C)cc3ccccc3c2=O)n1	i
O=[N+]([O-])c1ccc(CN2CCCC(O)C2)cc1 (configuration not stated)	i
O=C(NCc1ccccc1)NS(=O)(=O)c1ccccc1Cl	i
COc1cc([N+](=O)[O-])ccc1N	i
Cc1ccc(S(=O)(=O)N2CCN(C(=O)c3cn[nH]c3C)CC2)cc1	i
COc1ccc(C2=NN(C(=O)CCC(=O)O)C(c3ccc(Cl)cc3)C2)cc1 (configuration not stated)	i
CSCC(=O)N(CCN1CCCCC1)CC1CCCN(C2CCCC2)C1 (configuration not stated)	i
O=C(Nc1cccc([N+](=O)[O-])c1)c1ccc(F)cc1	i
Cc1[nH]n(-c2ccc(Cl)cc2)c(=O)c1C=Nc1cccc(Nc2ccccc2)c1	30.0%*
CCOC(=O)c1sc2nc(C)n(CC(=O)Nc3ccc(OCC)cc3)c(=O)c2c1C	i
Cc1ccc(Nc2nc(-c3ccccc3)cs2)cc1	i
N#Cc1nc(COc2ccccc2)oc1NCc1ccc(F)cc1	34.0%*
O=C(c1cc(-c2ccccc2)on1)N1C[C@H](O)[C@@H](N2CCOCC2)C1	i
O=[N+]([O-])c1ccc(N2CCN(Cc3cccnc3)CC2)cc1	i
SMILES	ST2 IL33 inh
CN(CC1CCCN(CCc2cccc(C(F)(F)F)c2)C1)C(=O)c1ccccn1 (configuration not stated)	i
COc1ccc(OC)c(NS(=O)(=O)c2ccc(NS(=O)(=O)c3ccc(F)cc3)cc2)c1	i
COc1ccc(C(=O)N2CC[C@@H](CC(=O)O)[C@@H](CCN3CCCN(C(C)=O)CC3)C2)cc1	39.0%*
CC1(C)CC(=O)C(C(C2=C(O)CC(C)(C)CC2=O)c2cccc(O)c2)C(=O)C1 (configuration not stated)	i
COc1cccc(N(CC(=O)NCc2ccccc2OC)S(=O)(=O)c2ccc(C)cc2)c1	i
COC(=O)c1ccc(C2C=C(c3ccccc3)Nc3ncnn32)cc1 (configuration not stated)	i
OCCN1CCN(CC2CC3C=CC2C3)CC1 (configuration not stated)	i
CCn1c2ccccc2c2cc(CN(C)C3CCN(C)CC3)ccc21	i
O=C(c1cc2ccccn2n1)N1CCc2ccccc21	i
Cn1cncc1-c1nnc([C@H]2CCN(CC(C)(C)C)C2)o1	i
O=C(c1cccn2c(=O)c3cc4ccccc4cc3nc12)N1CCN(Cc2ccccc2)CC1	i
CN(C)S(=O)(=O)NC1CC(=O)N(Cc2ccccc2C(F)(F)F)C1 (configuration not stated)	i
N#Cc1c(NC(=O)COc2cccc3ccccc23)sc2c1CCCC2	i
Nc1nnc(-c2ccccc2)o1	i
CCCNC(=O)Cn1cnc2sc(C(=O)OCC)c(C)c2c1=O	i
CN(Cc1ccc2ccccc2n1)C(=O)/C=C/c1cnn(C)c1	i
COc1cc(CN2CCN(Cc3ccc4c(c3)OCO4)CC2)c([N+](=O)[O-])cc1OC	i
C=CCN1C(=O)C(=O)C(=C(O)c2ccc(Br)cc2)C1c1cccc(OC)c1 (configuration not stated)	i
COc1ccc(C(=O)NC2CCCCC2)cc1S(=O)(=O)N1CCC(C)CC1	i
CCc1cc2c(=O)c(Oc3ccccc3)c(C)oc2cc1OC(C)C	i
Cc1ccc(C(=O)N2CCc3ccccc32)o1	i
C=CCN1C(=O)c2ccccc2Sc2ccc(C(=O)O)cc21	i
CCCc1nc2nc[nH]n2c(=O)c1NC(=O)Nc1cccc(F)c1	i
CCn1ncnc1C(C)NC(=O)Cc1csc(C)n1 (configuration not stated)	i
